From PubChem BioAssay (EPA / NIEHS)
Where “and” joins values, the source holds several entries; their conditions need not be identical. Identical values can stand only once. Records with an inconclusive call do not appear. The source holds several records for some structures; these can differ, active in one and inactive in another. Calls of active or inactive are those of the source. How the source made its calls, unless noted: active means hit-call score of the fitted dose curve at least 0.9, where 1 is the maximum; inconclusive means response in the unintended direction; inactive means score below 0.9.

How the values were obtained:
[1] = biological target: Bile acid receptor (Homo sapiens) (UniProt Q96RI1); assay: ATG_FXR_TRANS: Attagene TRANS-FACTORIAL HepG2 Assay for Farnesoid X Receptor (FXR) (AID 2282979); conditions: HepG2 Attagene TRANS FXR-GAL4 reporter transcription;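 further: hits raise reporter mRNA above DMSO so AC50 marks FXR activation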
Chain of Bile acid receptor (Homo sapiens) (Q96RI1 whole entry, looked up, the tested form may be a part): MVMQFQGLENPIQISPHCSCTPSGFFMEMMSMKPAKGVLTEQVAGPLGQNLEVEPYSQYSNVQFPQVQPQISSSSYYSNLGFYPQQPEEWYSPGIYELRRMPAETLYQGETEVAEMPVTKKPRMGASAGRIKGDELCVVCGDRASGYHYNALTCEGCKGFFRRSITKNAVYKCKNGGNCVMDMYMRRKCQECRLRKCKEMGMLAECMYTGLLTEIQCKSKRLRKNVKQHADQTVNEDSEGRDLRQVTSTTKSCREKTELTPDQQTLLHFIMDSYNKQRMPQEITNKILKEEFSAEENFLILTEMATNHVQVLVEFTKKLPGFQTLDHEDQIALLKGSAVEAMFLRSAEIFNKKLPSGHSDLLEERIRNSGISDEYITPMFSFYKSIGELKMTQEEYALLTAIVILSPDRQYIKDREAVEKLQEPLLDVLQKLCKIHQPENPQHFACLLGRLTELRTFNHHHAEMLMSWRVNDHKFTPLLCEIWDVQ
Procedure, shortened: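 Transient transfection of HepG2 with multiplexed GAL4-UAS reporter units; exogenous FXR-GAL4 chimera. Dose 24 h → TriZol RNA → oligo(dT) RT → PCR, 6-FAM primer extension, HpaI cut → CE. Gain vs DMSO.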

[2] = biological target: Oxysterols receptor LXR-alpha (Homo sapiens) (UniProt Q13133); assay: ATG_LXRa_TRANS: Attagene TRANS-FACTORIAL HepG2 Assay for human Liver X Receptor alpha (LXRa) (AID 2282980); conditions: HepG2 Attagene TRANS reporter, LXRa transactivation
Chain of Oxysterols receptor LXR-alpha (Homo sapiens) (Q13133 whole entry, looked up, the tested form may be a part): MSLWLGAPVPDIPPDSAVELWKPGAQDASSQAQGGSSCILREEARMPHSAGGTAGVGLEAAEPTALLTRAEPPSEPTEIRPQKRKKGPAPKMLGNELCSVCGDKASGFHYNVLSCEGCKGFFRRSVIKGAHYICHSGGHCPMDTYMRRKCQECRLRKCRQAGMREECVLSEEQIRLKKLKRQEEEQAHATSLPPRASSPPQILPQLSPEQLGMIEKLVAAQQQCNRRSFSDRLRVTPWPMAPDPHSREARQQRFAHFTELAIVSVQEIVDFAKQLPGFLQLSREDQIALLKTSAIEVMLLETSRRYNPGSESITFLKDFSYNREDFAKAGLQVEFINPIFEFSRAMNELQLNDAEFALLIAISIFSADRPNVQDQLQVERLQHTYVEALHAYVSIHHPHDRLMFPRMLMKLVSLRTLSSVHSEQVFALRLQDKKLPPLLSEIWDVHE
Procedure, shortened: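 Transfect HepG2 with GAL4-UAS multiplex reporter constructs (TRANS format, chimeric receptor-GAL4); treat 24 h; extract RNA, reverse-transcribe, PCR-amplify, FAM-label, HpaI-digest; resolve fragments by capillary electrophoresis. Upward response vs DMSO.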

[3] = biological target: Estrogen receptor beta (Homo sapiens) (UniProt Q92731); assay: OT_ER_ERbERb_1440: Odyssey Thera (OT) 24-hour HEK293T Protein-Complementation Assay for Estrogen Receptor-beta/-beta Homodimer (AID 2283380);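 further: scored as signal increase over DMSO baseline for both agonists and antagonists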
Chain of Estrogen receptor beta (Homo sapiens) (Q92731 whole entry, looked up, the tested form may be a part): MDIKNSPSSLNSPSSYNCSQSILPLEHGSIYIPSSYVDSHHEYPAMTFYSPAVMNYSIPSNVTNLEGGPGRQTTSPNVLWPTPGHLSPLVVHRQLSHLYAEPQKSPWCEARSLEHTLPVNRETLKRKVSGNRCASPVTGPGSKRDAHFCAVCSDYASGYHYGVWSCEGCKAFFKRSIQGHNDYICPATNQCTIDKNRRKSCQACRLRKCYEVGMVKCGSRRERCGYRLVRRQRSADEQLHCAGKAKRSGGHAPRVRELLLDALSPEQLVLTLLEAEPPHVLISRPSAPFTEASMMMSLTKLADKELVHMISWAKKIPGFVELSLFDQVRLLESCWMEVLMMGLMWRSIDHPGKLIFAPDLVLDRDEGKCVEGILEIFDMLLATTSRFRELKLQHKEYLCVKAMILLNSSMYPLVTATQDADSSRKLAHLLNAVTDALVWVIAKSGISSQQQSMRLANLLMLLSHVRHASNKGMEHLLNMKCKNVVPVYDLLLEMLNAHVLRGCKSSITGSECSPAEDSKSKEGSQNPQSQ
Procedure, shortened: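 HEK293T cells stably expressing ER beta LBD (aa 310-547) homodimer fragment-complementation reporter, dosed 24 h. Cells formaldehyde-fixed, Draq5-stained; gain in nuclear (agonist) or nuclear plus cytoplasmic (antagonist) fluorescence versus DMSO read by laser scanning cytometry.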

[4] = ACEA_AR_agonist_AUC_viability: ACEA Biosciences xCELLigence Real-Time Cell Analysis on Androgen Receptor Agonism for Viability (AID 2283775)
Procedure, shortened: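 Read-out is area under the impedance curve at 80 h post-dose in 22Rv1 cells, with DMSO as baseline and signal loss taken as reduced viability. Compounds ran in duplicate from 100 uM final.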

[5] = biological target: Steroid hormone receptor ERR1 (Homo sapiens) (UniProt P11474); assay: ATG_ERRa_TRANS: Attagene TRANS-FACTORIAL HepG2 Assay for human Estrogen-Related Receptor alpha (ERRa) (AID 2282971); conditions: HepG2 Attagene TRANS reporter, ERRa transactivation
Chain of Steroid hormone receptor ERR1 (Homo sapiens) (P11474 whole entry, looked up, the tested form may be a part): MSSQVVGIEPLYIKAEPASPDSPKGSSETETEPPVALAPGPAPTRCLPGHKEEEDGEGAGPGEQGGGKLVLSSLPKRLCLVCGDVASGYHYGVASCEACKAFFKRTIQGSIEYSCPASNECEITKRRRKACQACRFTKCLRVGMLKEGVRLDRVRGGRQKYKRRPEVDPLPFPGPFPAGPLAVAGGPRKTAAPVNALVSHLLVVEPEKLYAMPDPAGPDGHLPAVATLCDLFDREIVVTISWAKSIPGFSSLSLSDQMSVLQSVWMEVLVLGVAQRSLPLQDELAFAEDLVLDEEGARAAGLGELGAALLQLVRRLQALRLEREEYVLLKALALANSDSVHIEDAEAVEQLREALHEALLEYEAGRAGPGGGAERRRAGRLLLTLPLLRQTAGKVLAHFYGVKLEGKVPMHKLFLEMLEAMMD
Procedure, shortened: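 Reporter transcript induction was quantified by RT-PCR and capillary electrophoresis of FAM-labelled, HpaI-cut products after 24 h treatment of HepG2 cells carrying transiently transfected GAL4-UAS reporter units and an exogenous ERRa-Gal4 fusion; activity scored as increase over DMSO.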

[6] = biological target: Estrogen receptor (Homo sapiens) (UniProt P03372); assay: ATG_ERa_TRANS: Attagene TRANS-FACTORIAL HepG2 Assay for human Estrogen Receptor alpha (ERa) (AID 2282970); conditions: HepG2 Attagene TRANS ERa GAL4 reporter, mRNA
Chain of Estrogen receptor (Homo sapiens) (P03372 whole entry, looked up, the tested form may be a part): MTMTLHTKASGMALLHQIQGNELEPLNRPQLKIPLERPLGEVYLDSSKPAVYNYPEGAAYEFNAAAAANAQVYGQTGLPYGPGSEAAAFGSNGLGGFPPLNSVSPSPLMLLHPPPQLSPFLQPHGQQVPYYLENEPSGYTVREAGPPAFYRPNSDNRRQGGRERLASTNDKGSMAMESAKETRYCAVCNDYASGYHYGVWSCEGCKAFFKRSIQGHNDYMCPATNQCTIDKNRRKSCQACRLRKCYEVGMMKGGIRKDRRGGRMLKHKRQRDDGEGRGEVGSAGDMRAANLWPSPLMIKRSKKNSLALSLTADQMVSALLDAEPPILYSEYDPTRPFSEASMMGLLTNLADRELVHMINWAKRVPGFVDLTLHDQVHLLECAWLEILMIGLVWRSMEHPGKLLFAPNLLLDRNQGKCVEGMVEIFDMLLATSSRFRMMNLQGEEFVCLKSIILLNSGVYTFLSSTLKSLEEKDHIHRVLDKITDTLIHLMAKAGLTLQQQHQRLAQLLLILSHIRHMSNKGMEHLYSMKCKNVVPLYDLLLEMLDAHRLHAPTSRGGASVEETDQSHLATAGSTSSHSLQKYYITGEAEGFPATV
Procedure, shortened: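 Human liver HepG2, transient transfection of multiple GAL4-UAS reporter units; TRANS format (exogenous NR-Gal4 chimera). 24 h dosing. Readout: reporter mRNA, RT-PCR, 6-FAM primer extension, HpaI digest, capillary electrophoresis. Positive direction vs DMSO.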

[7] = biological target: Retinoic acid receptor alpha (Homo sapiens) (UniProt P10276); assay: ATG_RARa_TRANS: Attagene TRANS-FACTORIAL HepG2 Assay for human Retinoic Acid Receptor alpha (RARa) (AID 2283005)
Chain of Retinoic acid receptor alpha (Homo sapiens) (P10276 whole entry, looked up, the tested form may be a part): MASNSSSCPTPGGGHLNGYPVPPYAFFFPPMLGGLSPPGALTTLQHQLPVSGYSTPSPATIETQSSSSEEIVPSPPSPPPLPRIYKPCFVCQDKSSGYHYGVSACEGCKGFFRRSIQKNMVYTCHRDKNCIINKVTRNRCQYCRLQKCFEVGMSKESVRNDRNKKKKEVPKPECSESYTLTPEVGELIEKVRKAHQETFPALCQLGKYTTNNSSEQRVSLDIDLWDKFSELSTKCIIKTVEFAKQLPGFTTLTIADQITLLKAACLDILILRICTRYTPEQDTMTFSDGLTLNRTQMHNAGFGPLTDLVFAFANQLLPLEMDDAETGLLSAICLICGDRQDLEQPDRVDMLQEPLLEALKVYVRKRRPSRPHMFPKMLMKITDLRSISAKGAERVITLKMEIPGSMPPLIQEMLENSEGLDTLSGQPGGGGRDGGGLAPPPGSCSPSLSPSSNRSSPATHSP
Procedure, shortened: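 HepG2 transiently transfected with multiplex GAL4-UAS reporter units including a human RARa–GAL4 chimera; 24 h compound exposure. Reporter mRNA quantified by RT-PCR, 6-FAM labeling and capillary electrophoresis; gain of signal versus DMSO.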

[8] = biological target: Glucocorticoid receptor (Homo sapiens) (UniProt P04150); assay: ATG_GR_TRANS: Attagene TRANS-FACTORIAL HepG2 Assay for human Glucocorticoid Receptor (GR) (AID 2282978); conditions: HepG2 Attagene TRANS GR reporter, mRNA transcription;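 further: activators score as hits since higher reporter transcript over DMSO is fitted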
Chain of Glucocorticoid receptor (Homo sapiens) (P04150 whole entry, looked up, the tested form may be a part): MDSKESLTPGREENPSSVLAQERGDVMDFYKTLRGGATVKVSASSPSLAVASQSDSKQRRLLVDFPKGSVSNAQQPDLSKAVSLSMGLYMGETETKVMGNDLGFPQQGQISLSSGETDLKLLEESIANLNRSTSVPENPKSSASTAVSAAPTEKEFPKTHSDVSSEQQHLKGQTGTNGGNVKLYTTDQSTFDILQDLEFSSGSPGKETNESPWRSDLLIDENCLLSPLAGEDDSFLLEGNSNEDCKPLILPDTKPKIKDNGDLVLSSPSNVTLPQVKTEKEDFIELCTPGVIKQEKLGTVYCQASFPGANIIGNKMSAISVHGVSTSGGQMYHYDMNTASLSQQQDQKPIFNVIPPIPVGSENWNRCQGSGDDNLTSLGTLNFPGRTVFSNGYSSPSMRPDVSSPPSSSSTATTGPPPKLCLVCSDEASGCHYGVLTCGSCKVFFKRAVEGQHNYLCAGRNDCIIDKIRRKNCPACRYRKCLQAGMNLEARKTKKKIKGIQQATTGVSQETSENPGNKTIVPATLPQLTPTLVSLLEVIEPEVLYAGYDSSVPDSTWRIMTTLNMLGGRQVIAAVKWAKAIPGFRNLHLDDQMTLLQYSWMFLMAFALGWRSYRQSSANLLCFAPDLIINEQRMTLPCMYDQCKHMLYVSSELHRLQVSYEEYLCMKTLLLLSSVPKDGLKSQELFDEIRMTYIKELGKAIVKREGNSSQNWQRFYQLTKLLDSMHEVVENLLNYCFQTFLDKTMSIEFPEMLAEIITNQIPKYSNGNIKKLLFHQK
Procedure, shortened: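 HepG2 cells transiently transfected with GAL4-UAS reporter units and exogenous GR-Gal4 chimera, dosed 24 h. Reporter mRNA by RT-PCR, FAM labeling, HpaI digest and capillary electrophoresis; gain-of-signal fit versus DMSO.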

[9] = CCTE_Harrill_HTTr_Apoptosis_MCF7: CCTE's 6-hour Apoptosis Assessment for the High-Throughput Transcriptomics (HTTr) Platform, in MCF-7 cells cultured in DMEM + 10% fetal bovine serum, Harrill Lab (AID 2284011; active means hit-call score of the fitted dose curve at least 0.9, where 1 is the maximum; inactive means score below 0.9)
Procedure, shortened: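 MCF-7 (DMEM + 10% FBS), 384-well; 8-pt dilution series, 6 h chemical exposure; caspase-3/7 activation via CellEvent Caspase 3/7 Green, HCI; bidirectional fit vs DMSO.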

[10] = CCTE_Harrill_HTTr_CellCount_MCF7: CCTE's Cell Proliferation Assessment for the High-Throughput Transcriptomics (HTTr) Platform, Harrill Lab (AID 2284012);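 further: cells exposed to compound for six hours; intended direction is loss of nuclei count meaning fewer cells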
Procedure, shortened: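 MCF-7 cells were exposed for 6 h to an eight-point dilution series; Hoechst-labeled nuclei were counted by high content imaging. Curves were fitted bidirectionally against DMSO as negative control and baseline, with signal loss indicating reduced cell count.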

[11] = biological target: Estrogen-related receptor gamma (Homo sapiens) (UniProt P62508); assay: ATG_ERRg_TRANS: Attagene TRANS-FACTORIAL HepG2 Assay for human Estrogen-Related Receptor gamma (ERRg) (AID 2282977); conditions: HepG2 Attagene TRANS reporter, ERRg transactivation;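 further: hits increase reporter signal over DMSO so potencies reflect activators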
Chain of Estrogen-related receptor gamma (Homo sapiens) (P62508 whole entry, looked up, the tested form may be a part): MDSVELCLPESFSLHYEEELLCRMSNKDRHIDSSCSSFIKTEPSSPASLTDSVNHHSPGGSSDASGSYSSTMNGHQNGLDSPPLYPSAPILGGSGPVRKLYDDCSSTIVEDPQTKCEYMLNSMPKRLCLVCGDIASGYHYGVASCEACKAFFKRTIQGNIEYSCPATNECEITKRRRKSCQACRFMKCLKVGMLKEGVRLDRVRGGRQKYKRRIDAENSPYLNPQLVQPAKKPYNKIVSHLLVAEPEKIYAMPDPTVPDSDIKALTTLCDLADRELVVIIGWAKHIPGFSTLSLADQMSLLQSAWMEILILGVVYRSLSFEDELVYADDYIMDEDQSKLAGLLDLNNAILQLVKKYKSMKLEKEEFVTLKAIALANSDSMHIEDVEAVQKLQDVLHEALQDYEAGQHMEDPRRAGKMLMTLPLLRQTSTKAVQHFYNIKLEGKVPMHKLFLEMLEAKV
Procedure, shortened: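 HepG2 cells transiently transfected with multiplexed GAL4-UAS reporter units and chimeric NR-Gal4 constructs were exposed to test chemicals for 24 h. Reporter mRNA was measured by RT-PCR, 6-FAM primer extension, HpaI digestion and capillary electrophoresis; gain-of-signal versus DMSO.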

[12] = biological target: human CYP2J2, CYP2J2 (gene 1573) (UniProt P51589); assay: NVS_ADME_hCYP2J2: NovaScreen (NVS) CYP450-related Enzyme Activity (ADME) Assay for human CYP2J2 (AID 2283106)
Chain of human CYP2J2, CYP2J2 (gene 1573) (P51589 whole entry, looked up): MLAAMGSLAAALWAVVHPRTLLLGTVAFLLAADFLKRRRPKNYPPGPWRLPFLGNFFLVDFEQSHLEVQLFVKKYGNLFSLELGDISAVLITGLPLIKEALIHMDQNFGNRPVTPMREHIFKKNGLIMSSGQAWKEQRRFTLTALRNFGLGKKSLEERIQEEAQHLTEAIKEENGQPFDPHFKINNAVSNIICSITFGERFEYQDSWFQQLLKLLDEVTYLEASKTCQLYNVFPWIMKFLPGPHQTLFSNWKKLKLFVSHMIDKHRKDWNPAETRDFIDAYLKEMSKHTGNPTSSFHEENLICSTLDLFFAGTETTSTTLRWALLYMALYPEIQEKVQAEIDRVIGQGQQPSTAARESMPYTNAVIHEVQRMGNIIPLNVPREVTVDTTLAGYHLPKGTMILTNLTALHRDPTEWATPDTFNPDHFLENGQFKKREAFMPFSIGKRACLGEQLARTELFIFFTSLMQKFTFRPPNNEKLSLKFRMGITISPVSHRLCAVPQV
Procedure, shortened: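 Cell-free assay of recombinant CYP2J2 with a fluorogenic substrate, read 1 h after dosing; loss of signal versus acetonitrile. Primary screen at 10 uM in duplicate, then concentration-response up to 20 uM for chemicals passing threshold (e.g., 30% inhibition).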

## CC(O)CN(CC(C)O)CC(C)O (stereo not drawn)
[1]
  outcome: inactive
[2]
  outcome: inactive
[3]
  outcome: inactive
[4]
  outcome: inactive

## CC1CCC(=O)O1 (stereo not drawn)
[5]
  outcome: inactive

## C=C(Cl)CCl
[6]
  outcome: inactive
[2]
  outcome: inactive

## CCC1CCC(=O)O1 (stereo not drawn)
[7]
  outcome: inactive
[3]
  outcome: inactive

## O=C(O)C(Br)Br
[8]
  outcome: inactive
[1]
  outcome: inactive

## CCCCNP(N)(N)=S
[6]
  outcome: inactive
[1]
  outcome: inactive

## COc1cc(OC)c(OC)cc1C=O
[6]
  outcome: inactive
[5]
  outcome: inactive

## CC(=O)c1cc2c(cc1C)C(C)(C)C(C)CC2(C)C (stereo not drawn)
[1]
  outcome: inactive
[3]
  AC50: 12.5 µM (active)
[4]
  outcome: inactive
[9]
  outcome: inactive
[10]
  outcome: inactive

## C=C(Cl)Cl
[6]
  outcome: inactive
[11]
  outcome: inactive
[8]
  outcome: inactive
[2]
  outcome: inactive
[7]
  outcome: inactive

## CC(C)(c1ccc(O)cc1)c1ccc(O)cc1
[12]
  AC50: 4.93 µM (active)

## CCN(CC)CCOc1ccc(C(=C(Cl)c2ccccc2)c2ccccc2)cc1
[12]
  AC50: 4.08 µM (active) and 7.21 µM (active)
  outcome: inactive

## CCSC(=O)N(CC(C)C)CC(C)C
[12]
  AC50: 1.4 µM (active)

## O=c1c(-c2ccc(O)cc2)coc2cc(O)cc(O)c12
[12]
  AC50: 979 nM (active) and 1.06 µM (active) and 443 nM (active)

## CCCCOCCOCCOCc1cc2c(cc1CCC)OCO2
[12]
  AC50: 0.116 µM (active)

## N#CSCSc1nc2ccccc2s1
[12]
  AC50: 0.466 µM (active)

## Cc1nn(C)c(Oc2ccccc2)c1C=NOCc1ccc(C(=O)OC(C)(C)C)cc1
[12]
  AC50: 5.24 µM (active)
